Measurements from PubChem BioAssay (NCATS).
“And” between values parts separate entries of the source, which are not always exact repeats. Identical values can stand only once. Results filed as inconclusive are left out. The source made the active and inactive calls. Unless noted, the call rests on the fitted dose curve; in most records, active means well fitted cell-killing curve with a large enough effect; inconclusive means small, poorly fitted or top-dose-only effect, or effect the other way; inactive means flat fitted curve, though single readings scatter.

Legend:
[1] = qHTS assay for cell viability of HEK293 cells (AID 743288); conditions: ATP luminescence (CellTiter-Glo), 18 h, active compounds read low; further: on the % scale 0 is the no-effect control and ±100 the full control effect; nearly all actives have a fitted effect of over 50% in size
Outline: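 Parental HEK293 cells were seeded at 2,000 cells/well, rested at least 5 h at 37 C, then exposed to compounds in DMSO for 18 h at 37 C. Viability was read as ATP-dependent luciferase luminescence after 30 min at room temperature.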

[2] = qHTS assay for cell viability of the p53RE-bla HCT-116 cell line (AID 743292); conditions: p53RE-bla HCT-116 viability, ATP luminescence, 16 h; series mostly up to 95 µM; further: on the % scale 0 is the no-effect control and ±100 the full control effect; nearly all actives have a fitted effect of over 55% in size
Outline: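 Luminescent ATP quantitation (CellTiter-Glo) served as the viability read-out; reagent was added after 16 h compound exposure at 37 C and read after 30 min at room temperature. Cells: p53RE-bla HCT-116, 4,000 per well.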

[3] = target: Nuclear receptor subfamily 1 group I member 2 (Rattus norvegicus) (UniProt Q9R1A7); assay: qHTS assay for small molecule activators of the rat pregnane X receptor (rPXR) signaling pathway (AID 651751; call rule not given here; further: 0% is about no effect); conditions: rPXR reporter cells, luciferase (One-Glo), 24 h
Nuclear receptor subfamily 1 group I member 2 (Rattus norvegicus), sequence (Q9R1A7 whole entry, looked up): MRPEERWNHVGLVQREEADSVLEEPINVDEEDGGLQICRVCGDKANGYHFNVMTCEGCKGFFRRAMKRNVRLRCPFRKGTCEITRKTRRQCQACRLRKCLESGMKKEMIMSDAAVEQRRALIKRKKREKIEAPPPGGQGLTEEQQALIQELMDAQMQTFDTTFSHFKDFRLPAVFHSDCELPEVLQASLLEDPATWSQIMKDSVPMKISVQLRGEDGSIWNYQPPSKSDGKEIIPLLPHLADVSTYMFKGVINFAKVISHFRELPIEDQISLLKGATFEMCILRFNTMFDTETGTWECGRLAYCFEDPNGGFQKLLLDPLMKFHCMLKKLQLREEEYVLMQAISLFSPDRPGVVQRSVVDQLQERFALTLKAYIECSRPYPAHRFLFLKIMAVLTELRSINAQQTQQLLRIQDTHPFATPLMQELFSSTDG

[4] = qHTS assay for small molecule activators of the human pregnane X receptor (PXR) signaling pathway (AID 720659; call rule not given here; further: 0% is about no effect); conditions: DPX-2 HepG2 CYP3A4-luciferase, 24 h; series mostly up to 92.3 µM

FB(F)F
inactive: max response [1] -1.64% | Potency [2] | max response [3] -0.777% | outcome [4]

Cc1ccccc1C(N)=O
inactive: max response [1] 10.1% | Potency [2] | max response [3] -3.36% | outcome [4]

Cc1cccc([N+](=O)[O-])c1C(=O)O
inactive: max response [1] -0.404% | Potency [2] | max response [3] 12.6% | outcome [4]

CC(C)=CCC/C(C)=C/C=O
inactive: max response [1] -7.6% and -9.91% | Potency [2] | max response [3] -5.36% and -0.0145% | outcome [4]

CCCCCCO
inactive: max response [1] 3.47% | Potency [2] | max response [3] 2.06% | outcome [4]

Cc1cc(C)c(N)cc1C
inactive: max response [1] -5.87% | Potency [2] | max response [3] 3.48% | outcome [4]

Cc1ccc(Cl)cc1
inactive: max response [1] -4.66% | Potency [2] | max response [3] -4.31% | outcome [4]

CC(C)N(C)C
inactive: max response [1] 6.47% | Potency [2] | max response [3] -2.95% | outcome [4]

O=C(O[C@@H](C(=O)O)[C@@H](OC(=O)c1ccccc1)C(=O)O)c1ccccc1
inactive: max response [1] 9.93% | Potency [2] | max response [3] 4.96% | outcome [4]

CC(=O)c1ccccn1
inactive: max response [1] -9.54% | Potency [2] | max response [3] 2.33% | outcome [4]

CSc1ccc(C=O)cc1
inactive: max response [1] 8.71% | Potency [2] | max response [3] 9.01% | outcome [4]

O=Cc1ccccc1Cl
inactive: max response [1] -11.9% | Potency [2] | max response [3] -0.844% | outcome [4]

CC(=O)Nc1ccc(N)cc1
inactive: max response [1] -3.85% | Potency [2] | max response [3] 9.42% | outcome [4]

O=Cc1ccc(C(=O)O)cc1
inactive: max response [1] -0.895% | Potency [2] | max response [3] -2.3% | outcome [4]

BrC(Br)C(Br)Br
inactive: max response [1] 6.64% | Potency [2] | max response [3] 0.617% | outcome [4]

CCC(C)(C)C
inactive: max response [1] -11.7% | Potency [2] | max response [3] -3.38% | outcome [4]

CCCCCCCCN
inactive: max response [1] -5.63% | Potency [2] | max response [3] 0.0694% | outcome [4]

CC(C)C=O
inactive: max response [1] -10.3% | Potency [2] | max response [3] 1.58% | outcome [4]

O=[N+]([O-])c1ccc2nc[nH]c2c1
inactive: max response [1] 3.84% | Potency [2] | max response [3] -0.905% | outcome [4]

NCCCCCCN
inactive: max response [1] 10.3% | Potency [2] | max response [3] 2.77% | outcome [4]

Cc1cccc(Br)c1
inactive: max response [1] 1.57% | Potency [2] | max response [3] -3.61% | outcome [4]

CN(C)CCCNCCCN
inactive: max response [1] -0.667% | Potency [2] | max response [3] -0.438% | outcome [4]

O=C(O)c1ccccc1C(=O)O
inactive: max response [1] -4.91% | Potency [2] | max response [3] -4.53% | outcome [4]

C/C=C(/C)C#N
inactive: max response [1] 0.0053% | Potency [2] | max response [3] 8.65% | outcome [4]

O=c1[nH][nH]c(=O)c2cc([N+](=O)[O-])ccc12
inactive: max response [1] -7.38% | Potency [2] | max response [3] -1.39% | outcome [4]

C=CCn1c(=O)n(CC=C)c(=O)n(CC=C)c1=O
inactive: max response [1] 8.26% | Potency [2] | max response [3] 4.89% | outcome [4]

C=C(C)C(=O)OCC(C)O (stereo not drawn)
inactive: max response [1] -4.55% | Potency [2] | max response [3] -4.2% | outcome [4]
